MEKK3 PB1 HTS = modulators (inhibitors or enhancers) of MEK5 binding to human MEKK3 PB1 domain | Q99759 | bead-based flow cytometry, Alexa488-MEK5 binding to MEKK3; actives lie on both sides; 0 = blocked by unlabeled MEK5, 100 = vehicle | binding response (% of control), % at 10 µM | actives 1.4% (n = 290,000);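 active = binding response more than 3 SD above or below the average of its plate-row segment, actives on both sides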;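 note: Alexa488 bead fluorescence after subtracting the streptavidin-only scavenger bead signal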
MEKK2 mut-MEK5 = signal of MEK5 binding to mutant human MEKK2 PB1 domain; AID 1530; bead flow cytometry, Alexa488-MEK5 binding to MEKK2 mutant; percent response, % at 10 µM; actives 0.35% (n = 290,000); in the data active = percent response above about 24%, passing the limit was not always enough
Rce1 inhib = yeast Ras-converting enzyme inhibition | Q03530 | yeast membranes, quenched prenylated peptide cleavage fluorescence | calls only | actives 0.27% (n = 290,000);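 active = fall in fluorescence gain of 50% or more versus controls, with final raw signal at or below 3038400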
Target sequence (Q03530 whole entry, looked up): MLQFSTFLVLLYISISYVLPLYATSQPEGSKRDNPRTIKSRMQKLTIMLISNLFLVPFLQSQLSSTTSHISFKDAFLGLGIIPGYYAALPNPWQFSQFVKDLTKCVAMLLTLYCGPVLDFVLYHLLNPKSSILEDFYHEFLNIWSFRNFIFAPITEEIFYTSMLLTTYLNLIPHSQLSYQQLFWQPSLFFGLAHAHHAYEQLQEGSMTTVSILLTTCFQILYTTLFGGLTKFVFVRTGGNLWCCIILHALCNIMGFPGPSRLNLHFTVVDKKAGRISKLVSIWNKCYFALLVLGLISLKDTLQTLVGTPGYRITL
MEKK2 WT-MEK5 = raises or lowers MEK5 binding to wildtype human MEKK2 PB1 domain; Q9Y2U5; bead flow cytometry, Alexa488-MEK5 binding to MEKK2 WT; actives lie on both sides; binding response (% of control), % at 10 µM; actives 1.1% (n = 290,000); AID 1531; in the data active = binding response below about 67% or above about 130%
UBC13 polyUb = human UBC13 polyubiquitination inhibition; UBC13 polyubiquitin chain formation, TR-FRET; inhibition, % at 20 µM; actives 0.47% (n = 330,000); AID 485273; in the data active = inhibition above about 45%, passing the limit was not always enough
Target sequence (P61088 whole entry, looked up): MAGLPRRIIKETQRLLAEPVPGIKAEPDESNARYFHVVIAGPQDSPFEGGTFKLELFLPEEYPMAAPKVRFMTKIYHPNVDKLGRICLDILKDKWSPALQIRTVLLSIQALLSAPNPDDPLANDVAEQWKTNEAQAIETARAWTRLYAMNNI
MEKK2wt confirm = raises or lowers MEK5 binding to wildtype human MEKK2, retest. shares compounds with MEKK3 PB1 HTS. bead flow cytometry, Alexa488-MEK5 binding to MEKK2 WT; actives lie on both sides. binding response (% of control), % at 10 µM. actives 2.4% (n = 5,900). AID 1892; in the data active = binding response below about 16% or above about 210%; inactive = in between
MEKK2mut confirm = signal of MEK5 binding to mutant human MEKK2, retest | actives 2% (n = 5,900) | shares compounds with MEKK3 PB1 HTS | bead flow cytometry, Alexa488-MEK5 binding to MEKK2 mutant | percent response, % at 10 µM; in the data active = percent response mostly above about 71%, no sharp cut-off; inactive = mostly below about 38%;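 note: higher means compound restores mutant binding toward wildtype level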
MEKK3 confirm = confirmation of inhibitors of MEK5 binding to human MEKK3; shares compounds with MEKK3 PB1 HTS; bead flow cytometry, Alexa488-MEK5 binding to MEKK3; hits give low values; binding response (% of control), % at 10 µM; actives 1.8% (n = 5,900); AID 1894;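 active = binding response below 72% of control, or above a set upper limit, though filed actives all read lower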;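 note: lower values mean stronger disruption of MEK5 binding to MEKK3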
Each line names hits and unclear results; the compound was inactive in the other large screens (follow-up assays come after a bar, where shown); [ ] = dose if it differs, or a comment. A selection: hits, their analogues and other compounds. The true share with any hit is near 2.5%.

COCCCN1C(=O)C(=O)/C(=C(/O)c2ccccc2)C1c1ccc(N(C)C)cc1 (configuration not stated)	MEKK2 mut-MEK5 223, MEKK2 WT-MEK5 152 | MEKK2wt confirm inactive | MEKK2mut confirm inactive | MEKK3 confirm inactive
COc1ccc(NC(=O)N2CCCC2C(=O)NCc2ccc(C)cc2)cc1 (configuration not stated)	MEKK3 PB1 HTS 73.0[inhibitor], MEKK2 mut-MEK5 62.0 | MEKK2wt confirm inactive | MEKK2mut confirm inactive | MEKK3 confirm inactive
Fc1cnc(N2CCOCC2)nc1N1CCOCC1	none
CC(=O)Nc1ccc(S(=O)(=O)N(C)CC(=O)NNc2c(F)c(F)cc(F)c2F)cc1	none (no result: MEKK3 PB1 HTS, MEKK2 mut-MEK5, Rce1 inhib, MEKK2 WT-MEK5)
Cc1cc(C)c(C#N)c(N2CCCC2)n1	none (no result: MEKK3 PB1 HTS, MEKK2 mut-MEK5, MEKK2 WT-MEK5)
CCN(Cc1nc(-c2ccc(OC)cc2)no1)C(=O)c1ccoc1C	none
S=c1[nH]nc(-c2ccc(Cl)cc2Cl)n1-c1ccc2c(c1)OCCO2	none
Cc1cccc(-n2c(C)c(-c3ccccc3)[nH]c2=S)c1	none
CC(C)c1nnc(NC(=O)C2CCCN2C(=O)Nc2ccccc2F)s1 (configuration not stated)	MEKK3 PB1 HTS 151 | MEKK2wt confirm inactive | MEKK2mut confirm inactive | MEKK3 confirm inactive
COc1ccc(CNCC(O)(c2ccc(Cl)cc2)c2ccc(Cl)cc2)cc1OC	MEKK2 WT-MEK5 179 | MEKK2wt confirm inactive | MEKK2mut confirm inactive | MEKK3 confirm inactive
Cc1ccc(NC(=O)C[n+]2cc(-c3ccccc3)n3c2CCC3)cc1	none
CCn1c(CNC(=O)c2cccs2)nnc1SCC(=O)Nc1cc(Cl)ccc1C	none
O=C(NNC(=S)Nc1cccc(C(F)(F)F)c1)c1ccccc1Cl	MEKK3 PB1 HTS 66.0[inhibitor] | MEKK2wt confirm inactive | MEKK2mut confirm inactive | MEKK3 confirm inactive
Cc1cc(C)c2c(=O)[nH]c(SCC(=O)Nc3ccccc3)nc2n1	none
COc1ccc(N2CCN(C(=O)Cn3cnc4c(cnn4-c4ccc(C)cc4)c3=O)CC2)cc1	MEKK3 PB1 HTS 129 | MEKK2wt confirm inactive | MEKK2mut confirm inactive | MEKK3 confirm inactive
CS(=O)(=O)N1N=C(c2cccs2)CC1c1ccccc1O (configuration not stated)	MEKK2 WT-MEK5 0.0[inhibitor] | MEKK2wt confirm inactive | MEKK2mut confirm inactive | MEKK3 confirm inactive
CC(=O)OCCCNc1cc(Sc2nc3ccccc3s2)c2nonc2c1[N+](=O)[O-]	none
COc1ccc(C2=NN(CC(=O)NCc3ccco3)C(=O)CC2)cc1	MEKK3 PB1 HTS 130.0 | MEKK2wt confirm inactive | MEKK2mut confirm inactive | MEKK3 confirm inactive
O=C(NCC(=O)N(CC1CCCO1)C(C(=O)NC1CCCCC1)c1cccnc1)c1cccs1 (configuration not stated)	MEKK3 PB1 HTS 131.0 | MEKK2wt confirm inactive | MEKK2mut confirm inactive | MEKK3 confirm inactive
Cc1[nH]c2ccccc2c1/C=N/NC(=O)CNC(=O)c1cccs1	none
CCCCOc1ccc(S(=O)(=O)Nc2cccnc2)cc1	MEKK3 PB1 HTS 1.0[inhibitor], MEKK2 WT-MEK5 -8.0[inhibitor] | MEKK2wt confirm inactive | MEKK2mut confirm inactive | MEKK3 confirm inactive
CCN(CCCNC(=O)CCn1c(=O)[nH]c2ccccc2c1=O)c1cccc(C)c1	none
Cc1[nH]c2ccccc2c1/C=C(\C#N)C(=O)NCc1ccccc1	MEKK2 mut-MEK5 134, MEKK2 WT-MEK5 15 | MEKK2wt confirm inactive | MEKK2mut confirm inactive | MEKK3 confirm inactive
CCCCNC(=S)Nc1ccc2nc(N3CCN(CC)CC3)cc(C)c2c1	MEKK2 mut-MEK5 27.0, MEKK2 WT-MEK5 139.0 | MEKK2wt confirm inactive | MEKK2mut confirm inactive | MEKK3 confirm inactive
Cc1nn(C)c(=O)n1N(C)c1ncc(C(F)(F)F)cc1Cl	MEKK3 PB1 HTS 139 | MEKK2wt confirm inactive | MEKK2mut confirm inactive | MEKK3 confirm inactive
Cc1nn2c(N3CCOCC3)cc(C(C)(C)C)nc2c1-c1ccccc1	none
Cn1c(SCC(=O)Nc2cccc(F)c2)nc2c(c1=O)SCC2	none

Assay outcomes: PubChem BioAssay, several laboratories
